From PubChem BioAssay AID504332 (National Center for Advancing Translational Sciences (NCATS), 2011)
Where “and” joins values, the source holds several entries; their conditions need not be identical. Equal entries are not always repeated. The whole screen tested about 350,000 compounds, of which about 31,000 (8.9%) were called active. Another 15% or so got no clear call; they are omitted. Calls come from the whole dose curve; as a rule, active = well fitted inhibition curve with a large enough effect; inconclusive = small, poorly fitted or top-dose-only effect; inactive = no such curve, though single readings can be large or run the other way. Many of the other results were omitted from the sample, so actives are more common in it than they were. Some structures have more than one record in an assay (separate samples or runs), and their calls can disagree.

What follows are molecules tested against Histone-lysine N-methyltransferase EHMT2 (Homo sapiens) (UniProt Q96KQ7) (assay: qHTS Assay for Inhibitors of Histone Lysine Methyltransferase G9a). Details: G9a H3K9 monomethylation, AlphaScreen, 2 h; series mostly up to 102 µM; activity, negative = inhibition: at the top concentration.
Histone-lysine N-methyltransferase EHMT2 (Homo sapiens), sequence (Q96KQ7 913-1193 limits assumed): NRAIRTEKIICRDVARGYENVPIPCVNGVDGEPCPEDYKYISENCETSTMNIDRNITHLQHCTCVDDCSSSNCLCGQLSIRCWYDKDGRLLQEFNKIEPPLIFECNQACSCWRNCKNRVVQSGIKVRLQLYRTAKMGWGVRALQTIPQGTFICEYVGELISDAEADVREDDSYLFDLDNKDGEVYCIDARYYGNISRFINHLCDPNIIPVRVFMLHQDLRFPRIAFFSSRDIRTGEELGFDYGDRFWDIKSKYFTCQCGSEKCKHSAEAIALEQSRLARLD
Procedure, shortened: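 AlphaScreen detection with an anti-monomethyl H3K9 antibody quantified product after a 2 h room-temperature reaction containing 500 nM biotinylated H3K9 peptide, 20 µM SAM and 20 nM enzyme, which had been preincubated 15 min with compound.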
% is set by controls: 0 for no effect and ±100 for the full control effect; potency is the fitted concentration of half-maximal effect.
Note: nearly all actives have a fitted effect of over 75% in size.

Row | Structure (SMILES) | activity, negative = inhibition | Potency
1 | CCOc1cccc(=NC2CCCCC2)c2c(C)[nH]c(C)c12 | 40.3% [at 12.7 µM] (inactive) | –
2 | COc1cc(C(=S)N2CCOCC2)ccc1O | -4.38% [at 12.7 µM] (inactive) | 20 µM (active)
3 | CC[N+](CC)(CC)CCCCCCCCCC[N+](CC)(CC)CC | 2.94% (inactive) | –
4 | OCC#CC[N+]1(CC#Cc2ccccc2)CCCC1 | 15.5% (inactive) | –
5 | CCOC(=O)CC1=C(C(=O)OCC)C2(C(=O)N1)C(C(=O)OC)=C(N)Oc1ccccc12 (stereo not drawn) | 0.286% [at 59 µM] (inactive) | –
6 | Cc1cccc(-n2c(O)c(/C=N/N3CCOCC3)c(=O)[nH]c2=S)c1 | – | 22.4 µM (active)
7 | Cc1ccc(C)c(NC2=NCCCS2)c1 | -38.9% (inactive) | –
8 | Cc1ccc(-n2c(/C=C/c3cccc(C(F)(F)F)c3)nc3ccccc3c2=O)cc1 | -5.19% [at 59 µM] (inactive) | –
9 | COC(=O)C1=C(c2ccc(Cl)c(C(F)(F)F)c2)C[C@@H]2CC[C@H]1N2C(=O)NC(C)C | 11.8% [at 2.33 µM] (inactive) | –
10 | O=C(O)C1C2CCC(O2)C1C(=O)O (stereo not drawn) | 48.4% [at 12.7 µM] (inactive) | –
11 | CCN1CC2C3CCC(C)(O3)C2C1 (stereo not drawn) | -1.34% (inactive) | –
12 | CC(=O)N(C1=NCCCS1)c1ccccc1F | 1.9% (inactive) | –
13 | CN(C)/C=C(\C=[N+](C)C)c1[nH]ncc1[N+](=O)[O-] | -35.8% (inactive) | –
14 | COC(=O)C1=C(c2ccc(F)cc2OCc2ccccc2)C[C@@H]2CC[C@H]1N2C(=O)NCc1ccc(C(C)(C)C)cc1 | 21.1% [at 2.33 µM] (inactive) | –
15 | CC(C)(C)[C@]1(O)C[C@@H]2OC(=O)C[C@@]23C(=O)O[C@@H]2OC(=O)[C@H](O)[C@]213 | 9.37% (inactive) | –
16 | CCCCC(=O)N/N=C/c1c(O)n(CCC2=CCCCC2)c(=O)[nH]c1=O | -31.3% (inactive) | –
17 | CN(C)C(=O)NC(O)C(Cl)(Cl)Cl (stereo not drawn) | inactive | –
18 | c1ccc(CCCCN2CCC(c3ccccc3)CC2)cc1 | 9.12% [at 59 µM] (inactive) | –
19 | O=C1NC(=O)N(c2ccc(F)cc2)C(=O)/C1=C/c1ccc2c(c1)CCCN2Cc1ccccc1 | – | 12.6 µM (active)
20 | COC(=O)C1=C(c2ccc(Cl)c(C(F)(F)F)c2)C[C@@H]2CC[C@H]1N2C(=O)NC1CC1 | 7.94% [at 0.501 µM] (inactive) | –
21 | CN1CCC(N(C)Cc2cccnc2)CC1 | – | 3.16 µM (active)
22 | CC1=CC(=Cc2sc3ccccc3[n+]2C)C=C(C)O1 | – | 50.1 µM (active)
23 | C=CCN1CCC23c4c5ccc(O)c4O[C@H]2C(=O)CC[C@@]3(O)C1C5 (stereo partly drawn) | – | inactive and 31.6 µM (active)
24 | CC[N+]1(CCOC(=O)C(O)(c2ccccc2)c2ccccc2)CCCCC1 | -33.9% [at 12.7 µM] (inactive) | –

Row | Structure (SMILES) | activity, negative = inhibition | Potency
25 | c1cncc(CNCCc2c[nH]c3ccccc23)c1 | 13.1% (inactive) | –
26 | O=C(CSC1c2ccccc2-c2ccccc21)N/N=C/c1ccccc1 | 3.19% (inactive) | –
27 | Cc1ccc2c(c1)C1CN(C)CCC1N2C(=O)Cn1nnc(-c2ccccc2F)n1 (stereo not drawn) | -16.7% (inactive) | –
28 | O=C(O)c1ccccc1NC(=O)C1C2CCC(O2)C1C(=O)O (stereo not drawn) | -2.22% [at 0.501 µM] (inactive) | –
29 | O=C(CCN1CCCCC1)NCC(=O)Nc1ccc(Br)cc1C(=O)c1ccccc1 | -0.343% [at 59 µM] (inactive) | –
30 | CN(C)c1nc(N(C)C)nc(N(C#N)CCCl)n1 | – | 39.8 µM (active)
31 | CCOP(=S)(OCC)SCOC(=O)NCC(=O)OC | 22% [at 59 µM] (inactive) | –
32 | ClC(Cl)(Cl)c1ccccc1 | -20.6% [at 0.501 µM] (inactive) | –
33 | CCN1CCN(c2nc3c(c(=O)[nH]2)CCC3)CC1 | -48.7% (inactive) | –
34 | COC(=O)C1=C(c2ccc3ccccc3c2)C[C@@H]2CC[C@H]1N2C(=O)NCCO | 26.7% [at 2.33 µM] (inactive) | –
35 | CCc1ccc(OCC(=O)N2CCN(CC(=O)Nc3ccccc3Cl)CC2)cc1 | -1.72% [at 2.33 µM] (inactive) | –
36 | Clc1ccc2nc3c(c(-c4ccccc4)c2c1)CNCC3 | inactive | –
37 | CCN(CC)CCOC(=O)c1cc2cc(COC)ccc2o1 | – | 17.8 µM (active)
38 | O=c1c2ccccc2nc(-c2ccccc2)n1-c1ccccn1 | 0.769% [at 0.501 µM] (inactive) | –
39 | CCCn1c(C(=O)c2ccccc2OC)nc2ccccc21 | 1.61% (inactive) | –
40 | COC(=O)C1=C(c2ccc(C(C)=O)cc2)C[C@@H]2CC[C@H]1N2C(=O)NCCNC(C)=O | 23.2% [at 2.33 µM] (inactive) | –
41 | O=C1c2ccccc2NC(c2ccccc2O)N1NS(=O)(=O)c1ccccc1 (stereo not drawn) | -19.9% (inactive) | –
42 | Cn1cc(/C=C/c2nc3ccccc3c(=O)n2-c2ccccc2)c2ccccc21 | -33.2% [at 59 µM] (inactive) | –
43 | CC1=C(C(=O)Nc2ccccc2)S(=O)(=O)CCO1 | 2.61% (inactive) | –
44 | O=C(CCNS(=O)(=O)c1ccccc1)Nc1ccc(Cl)cc1C(=O)c1ccccc1 | 21.4% [at 59 µM] (inactive) | –
45 | CN(C)C(=O)Oc1cc(=O)n2c3c(cccc13)CCC2 | -1.41% [at 59 µM] (inactive) | –
46 | CC[C@]1(C)CC(=O)NC1=O | -2.16% [at 12.7 µM] (inactive) | –
47 | CCCCCCCCCCCCn1ccc(=N)cc1 | -31.1% (inactive) | –
